Test [1] deals with Cytochrome P450 3A4 (Homo sapiens) (UniProt P08684). The experiment in a line: qHTS Assay for Inhibitors and Substrates of Cytochrome P450 3A4 (AID 884). Further: nearly all actives have a fitted effect of over 50% in size. Further: potency means the concentration at half of the fitted maximal effect. On activity change, negative = inhibition: on the % scale 0 is the no-effect control and ±100 the full control effect. A digest of the protocol:
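20 nM human CYP3A4 with 25 uM Luciferin-PPXE (at KM) in 200 mM KPO4, preincubated 10 min with compound; NADPH regeneration started a 60 min RT reaction. Luciferin detected by luminescence, normalized to 57 uM ketoconazole as full inhibition.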

Test [2] has the same target. Put plainly: qHTS Assay for Activators of Cytochrome P450 3A4 (AID 885). Further: nearly all actives have a fitted effect of over 65% in size. A digest of the protocol: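 Quantitative HTS format: compounds preincubated with 20nM human CYP3A4 and Luciferin-PPXE substrate at KM, reaction started by NADPH regeneration, stopped after 60 min, luciferase luminescence read 20 min later.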
Test [3] is described as follows: Confirmation and Secondary Assay for Modulators of Hemoglobin Beta Chain Splicing at IVS2 654 locus (AID 910).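 Further: HeLa cells stably carrying EGFP split by mutant beta-globin IVS2-654 intron; % of control where 0% means no effect.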 The gist of the method: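 HeLa cells stably expressing EGFP interrupted by β-globin IVS2-654 intron, seeded overnight in Opti-MEM/2% FCS, then treated 2 days at 37 °C. Restored splicing read as total peak GFP intensity per well by laser scanning cytometry (488 nm excitation, 500–520 nm emission); 500 nM antisense PNA as control.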

A short description of test [4]: Confirmation and Secondary Assay for Modulators of Hemoglobin Beta Chain Splicing at IVS2 705 locus (AID 930).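 Further: HeLa cells stably expressing the EGFP-705 splicing reporter; % of control where 0% means no effect.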 The gist of the method: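 Assay measures total GFP intensity per well in HeLa EGFP-705 cells after 2 days with compound; mis-splicing normally truncates EGFP, so fluorescence indicates corrected splicing.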
Test [5] is described as follows: qHTS Assay for Lipid Storage Modulators (AID 1519; calls by dose curve; on activity change, negative = inhibition: on the % scale 0 is the no-effect control and ±100 the full control effect). Conditions: Drosophila S3 cells, BODIPY lipid droplet/cell ratio, laser cytometry, cells loaded with oleic acid; for activity change, negative = inhibition: at 57.5 µM (top of the series). The gist of the method: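 Cells seeded at 5,000 per well were treated with compounds over a concentration series and loaded with oleic acid (400 uM, as added). Lipid droplet fluorescence (488 nm excitation, 500-530 nm channel) was read by laser-scanning cytometry and normalized to 20 uM Triacsin C.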
A general note: qHTS replaces the single test concentration by a dilution series.

Test [6] concerns the target Ubiquitin carboxyl-terminal hydrolase 1 (Homo sapiens) (UniProt O94782). The experiment in a line: Inhibitors of USP1/UAF1: Pilot qHTS (AID 504865).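 Further: rhodamine fluorescence freed from ubiquitin-rhodamine substrate followed over time; top concentration of the series differs between compounds; on the % scale 0 is the no-effect control and ±100 the full control effect; nearly all actives have a fitted effect of over 35% in size.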 A digest of the protocol: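 In 50mM HEPES pH 7.8 containing 0.5mM EDTA, 1mM TCEP, 0.1 mg/ml BSA and 0.01% Tween-20, 1nM USP1/UAF1 is exposed to compound for 15 min, then Ub-Rho (150nM final) is added and fluorescence is read over time.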

[7] abbreviates: measured here: cell count channel max response.
Where [8] appears, read: measured here: lipid channel max response.

Records with an inconclusive call do not appear. Activity calls are given as the source filed them. Unless noted, the call rests on the fitted dose curve; in most records, active means well fitted curve in the direction sought with a large enough effect; inconclusive means small, poorly fitted or top-dose-only effect, or another doubt; inactive means no such curve, though single readings can be large; an effect the other way counts as inactive or inconclusive.

Experimental findings from PubChem BioAssay (NCATS) are described below.

Chain of Cytochrome P450 3A4 (Homo sapiens) (P08684 whole entry, looked up): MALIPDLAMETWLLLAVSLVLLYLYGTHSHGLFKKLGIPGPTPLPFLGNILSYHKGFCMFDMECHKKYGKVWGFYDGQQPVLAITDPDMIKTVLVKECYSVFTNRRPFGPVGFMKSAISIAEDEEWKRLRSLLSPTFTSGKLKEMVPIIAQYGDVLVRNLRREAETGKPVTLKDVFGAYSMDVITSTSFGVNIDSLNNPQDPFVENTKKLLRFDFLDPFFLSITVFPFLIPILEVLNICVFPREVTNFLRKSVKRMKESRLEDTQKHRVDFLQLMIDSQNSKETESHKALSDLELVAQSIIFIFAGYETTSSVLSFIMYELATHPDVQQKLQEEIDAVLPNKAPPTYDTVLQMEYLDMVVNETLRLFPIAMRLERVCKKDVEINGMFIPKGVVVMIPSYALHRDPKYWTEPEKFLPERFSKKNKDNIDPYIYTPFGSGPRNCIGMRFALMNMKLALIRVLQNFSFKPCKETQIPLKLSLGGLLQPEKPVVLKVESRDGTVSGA
Chain of Ubiquitin carboxyl-terminal hydrolase 1 (Homo sapiens) (O94782 whole entry, looked up): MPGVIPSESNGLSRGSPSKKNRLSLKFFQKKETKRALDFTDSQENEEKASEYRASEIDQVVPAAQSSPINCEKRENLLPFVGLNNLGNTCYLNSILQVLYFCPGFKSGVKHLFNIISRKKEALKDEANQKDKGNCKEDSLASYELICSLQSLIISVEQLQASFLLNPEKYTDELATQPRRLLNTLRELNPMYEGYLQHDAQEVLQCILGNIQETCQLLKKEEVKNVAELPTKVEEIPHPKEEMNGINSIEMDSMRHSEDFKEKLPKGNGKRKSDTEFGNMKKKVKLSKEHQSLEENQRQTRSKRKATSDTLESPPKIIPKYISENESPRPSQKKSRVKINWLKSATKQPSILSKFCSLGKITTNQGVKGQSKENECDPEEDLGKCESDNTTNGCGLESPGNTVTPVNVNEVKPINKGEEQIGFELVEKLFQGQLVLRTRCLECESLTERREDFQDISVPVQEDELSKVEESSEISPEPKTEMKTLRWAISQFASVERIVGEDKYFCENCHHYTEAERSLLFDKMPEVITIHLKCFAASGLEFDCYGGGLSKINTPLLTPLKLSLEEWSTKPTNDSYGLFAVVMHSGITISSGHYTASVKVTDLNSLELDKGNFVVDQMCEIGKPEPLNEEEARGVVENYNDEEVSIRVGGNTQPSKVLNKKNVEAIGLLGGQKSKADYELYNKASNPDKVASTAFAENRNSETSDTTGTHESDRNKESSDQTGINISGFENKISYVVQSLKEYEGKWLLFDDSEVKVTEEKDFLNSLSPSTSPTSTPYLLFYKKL

Regarding `CC1CC[C@@]23CCC4(C)[C@@]5(C)CCC6C(C)(C)C(O)CC[C@@]6(C)C5C=C[C@@]4(OC2=O)C3C1C` (some centres undefined), in test [1], the Potency is 5.01 µM (active). For the same compound, the Potency result in test [2], in test [3], in test [4] and in test [6] was “inactive” in each case. Further, the activity change, negative = inhibition in test [5] is 1.82% (inactive). In addition, the max response in test [5] (setting [7]) came out at 9.51%; in test [5] (setting [8]) it was 12.3%.

As for `COC1(C)CCC2OC2(C)CCC2C1CC2(C)C` (centres undefined), in test [1], the Potency was 10 µM (active). Besides, the Potency result in test [2], in test [3], in test [4] and in test [6] was “inactive” throughout. Moreover, in test [5], the activity change, negative = inhibition is 4.15% (inactive). In addition, the results for the max response in test [5] (setting [7]) and in test [5] (setting [8]) were 6.3% and 11.9%, respectively.

On to `O=c1ccn(C2OC(COP(=O)(O)OP(=O)(O)OP(=O)(O)O)C(O)C2O)c(=O)[nH]1` (centres undefined), for which the Potency result in test [1], in test [3], in test [4] and in test [6] was “inactive” throughout. Further, in test [5], the activity change, negative = inhibition was 6.49% (inactive). For the same compound, the max response in test [5] (setting [7]) was 21.5%; in test [5] (setting [8]), 29.6%.

Take `CC(=O)OCCC(C)CCC=C(C)C` (centres undefined): the Potency result in test [1], in test [3], in test [4] and in test [6] was “inactive” each time. In addition, the activity change, negative = inhibition in test [5] was 5.97% (inactive). The figures for the max response in test [5] (setting [7]) and in test [5] (setting [8]) were 4.67% and 12.4%, respectively.

Regarding `C=C1C2CC[C@@]3(C)C(c4ccoc4)OC(=O)C[C@@]13OC1CC(=O)C(C)(C)C(CC(=O)OC)[C@]12C` (some centres undefined), in test [1], the Potency is 5.01 µM (active). The Potency entry in test [2], in test [3], in test [4] and in test [6] was “inactive” in each case. Besides, in test [5], the activity change, negative = inhibition was 0.233% (inactive). Also, the figures for the max response in test [5] (setting [7]) and in test [5] (setting [8]) were -7.73% and -5.31%, respectively.

In the case of `COc1cc2c(cc1OC)Cc1cc(OC)c(OC)cc1Cc1cc(OC)c(OC)cc1C2`, the Potency in test [1] is 12.6 µM (active). Moreover, the Potency entry in test [2], in test [3], in test [4] and in test [6] was “inactive” throughout. Besides, in test [5], the activity change, negative = inhibition was -1.62% (inactive). The max response in test [5] (setting [7]) was 2.54%; in test [5] (setting [8]) it was 2.42%.

As to `CC1=C2C(O)C(=O)OC3CC4C(C)(C)C(=O)C=C[C@]4(C)C(CC1)[C@@]23C` (some centres undefined), the Potency entry in test [1], in test [3], in test [4] and in test [6] was “inactive” throughout. Further, the activity change, negative = inhibition in test [5] was 3.51% (inactive). In addition, the max response in test [5] (setting [7]) worked out at 17.8%; in test [5] (setting [8]), 24.5%.

Turning to `CC(=O)OC1CC(O)C(C)(C)C2CC(OC(C)=O)[C@]3(C)C(CC[C@@]4(C)C(c5ccoc5)OC(=O)C5OC534)[C@]12C` (some centres undefined), in test [1], the Potency is 2.51 µM (active). Also, the Potency result in test [2], in test [4] and in test [6] was “inactive” throughout. In test [5], the activity change, negative = inhibition is 4.32% (inactive). Moreover, the max response was 12.6% in test [5] (setting [7]) and 20.3% in test [5] (setting [8]).

Take `NCCC(O)C(=O)NC1C[C@@H](N)[C@H](O[C@@H]2OC(CN)C(O)C(O)C2O)C(O)[C@H]1O[C@H]1OC(CO)C(O)C(N)C1O` (some centres undefined): the Potency result in test [1], in test [3], in test [4] and in test [6] was “inactive” each time. Also, the activity change, negative = inhibition in test [5] was 7.58% (inactive). Moreover, the max response in test [5] (setting [7]) came to 23.7%; in test [5] (setting [8]), 35.1%.

Turning to `C=C1C2CC[C@@]3(C)C(c4ccoc4)OC(=O)C[C@@]13OC1CC(=O)C(C)(C)C(C(O)C(=O)OC)[C@]12C` (some centres undefined), the Potency in test [1] is 2.51 µM (active). In addition, the Potency entry in test [2], in test [3], in test [4] and in test [6] was “inactive” throughout. Also, the activity change, negative = inhibition in test [5] is -0.848% (inactive). Moreover, the max response in test [5] (setting [7]) came to 11.1%; in test [5] (setting [8]) it was 18.5%.

Regarding `CCCCCC(=O)Cc1cc(O)cc(O)c1C(=O)Oc1cc(CC(=O)CCCCC)c(C(=O)O)c(OC)c1`, in test [1], the Potency was 15.8 µM (active). Further, the Potency result in test [2], in test [3], in test [4] and in test [6] was “inactive” in each case. The activity change, negative = inhibition in test [5] is 4.27% (inactive). Further, the max response stood at 7.66% in test [5] (setting [7]) and 16.1% in test [5] (setting [8]).

Consider `C=C1C(C2(C)C=CC(=O)C(C)(C)C2CC(=O)OC)CC[C@@]2(C)C(c3ccoc3)OC(=O)C3OC132` (some centres undefined), for which the Potency in test [1] is 2.51 µM (active). For the same compound, the Potency result in test [2], in test [3], in test [4] and in test [6] was “inactive” throughout. In addition, the activity change, negative = inhibition in test [5] was 4.06% (inactive). Also, the figures for the max response in test [5] (setting [7]) and in test [5] (setting [8]) were 5.07% and 10.2%, respectively.

In the case of `COc1ccc2c(c1)[C@]1(C)CCC(=O)C[C@H]1CC2`, the Potency in test [1] is 3.16 µM (active). Further, the Potency entry in test [2], in test [3], in test [4] and in test [6] was “inactive” each time. The activity change, negative = inhibition in test [5] is 8.23% (inactive). The values for the max response in test [5] (setting [7]) and in test [5] (setting [8]) were -1.73% and 6.33%, respectively.

Regarding `CC1(C)C(=O)CC[C@@]2(C)C1CC(O)[C@@]1(C)C3=CC(=O)OC(c4ccoc4)[C@]3(C)CCC21` (some centres undefined), in test [1], the Potency was 15.8 µM (active). For the same compound, the Potency result in test [2], in test [3], in test [4] and in test [6] was “inactive” each time. The activity change, negative = inhibition in test [5] is 11% (inactive). Besides, the max response came out at 13.9% in test [5] (setting [7]) and 28.4% in test [5] (setting [8]).

In the case of `C[C@@H]1OC(OC2C(OC3CC[C@@]4(C)C5CC=C6C7CC(C)(C)CC[C@@]7(C(=O)O)CCC6(C)C5(C)CCC4[C@]3(C)CO)OCC(O)C2O)C(O)C(O)C1O` (some centres undefined), the Potency entry in test [1], in test [3], in test [4] and in test [6] was “inactive” each time. In addition, the activity change, negative = inhibition in test [5] was 3.66% (inactive). The max response came to 9.24% in test [5] (setting [7]) and 14.3% in test [5] (setting [8]).
